Experimental data as given in the supplement of paper PMC10338343.
± gives the standard deviation.

Tested on: MILI (PIWIL2) piRISC loaded with piRNA #1 (26 nt)
Test: pre-steady-state target cleavage rate (min^-1); guide: piRNA #1 5'p-UGAGGUAGUAGGUUGUAUAGUAUCCA; MIWI and MILI are mouse PIWI proteins and EfPiwi is from a freshwater sponge; tags in brackets are library labels; higher = faster piRNA-guided slicing of the target
Details: auxiliary factor: 500 nM mouse GTSF1
How it was run: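 The pre-steady-state cleavage rate was obtained by Cleave-'n-Seq with a burst-and-steady-state fit. A transcribed, DNA-blocked target RNA library (0.1 nM) was mixed with 1 nM active affinity-purified piRISC carrying one synthetic guide, with or without 500 nM GTSF1 partner protein, in HEPES–potassium acetate buffer at 33 °C for 0–8 or 0–960 min. Uncleaved targets were sequenced and normalised to depth and to weakly complementary targets, with three trials pooled and k3 capped at 0.0001 min^-1.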

Sequence	pre-steady-state target cleavage rate
GGAGACCAUACUUUACAACCUACUACCACA	0.226 ± 0.023
GGAGUGGAUUCUAUAGAACCUACUACCUCA	0.179 ± 0.012
GGAGACCUAUCUAUACAACCUACUAGCCUCA	0.147 ± 0.02
GGAGACCUAUGAUAUGUUCCUACUACCUGA	< 0.0001
GGAGACCUAAGUAUACAACCUACUAGCUCA	0.0149 ± 0.0043
GGAGACCAUACUUAUCAACCUACUACCUCA	0.102 ± 0.02
GGAGACCUAUCUAUAGUUCCUACUACCUCA	0.0473 ± 0.012
GGAGACCUAUCUAUACAACCAACUACGUCA	0.00385 ± 0.0021
GGAGACCUAUCUAUACAGCCUACUACCUCA	0.0315 ± 0.006
GGAGACGAUACUAUUCAACCUACUACCUGA	0.105 ± 0.017
GGAGACGAUACUAUACAACCUACUUGCUCA	0.155 ± 0.052
GGAGACCUAUGUAUAGAACCUACUACCUGA	0.00583 ± 0.0025
GGAGACCAUACUAUACUACCAACUACCUCA	0.00547 ± 0.0022
GGAGACCUAACUAUACAUCCUACUAGCUCA	0.162 ± 0.042
GGAGACCUAACAAUUCAACCUACUACCUCA	0.0406 ± 0.013
GGAGACCUAUGUAUACAACCUACUACACUCA	0.12 ± 0.018
GGAGUGGAUACUAUACUACCUACUACCUCA	0.196 ± 0.0088
GGAGACCUUACAAUACAACCUACUACCACA	0.133 ± 0.015
GGAGACCUAUGAAUACAACCUCCUACCUCA	0.00498 ± 0.0023
GGAGACCUAACAAUACAACCUACAACCUCA	0.0691 ± 0.019
GGAGACCUAUGAUAUCUAACCUACUACCUCA	0.00471 ± 0.0023
GGAGACCUAACAAUACAACCAACUACCUCA	0.00518 ± 0.004
GGAGACCUAUCUAUUCUACCUACUACCUCA	0.0569 ± 0.0086
GGAGACCUAUGAUAUGUACCAACAACCUCA	< 0.0001

Sequence	pre-steady-state target cleavage rate
GGAGAGGUUAGUAUACAACCUACUACCUCA	0.0314 ± 0.0096
GGAGACCUAACUAUACUACCUACAACCUCA	0.0957 ± 0.018
GGAGACCUAUGAUAUGUACCAUCUACCUCA	< 0.0001
GGAGACCUUACUAAACAACCUACUACCUCA	0.112 ± 0.012
GGAGACCUUACUAUACAACCUAUCUACCUCA	0.0976 ± 0.011
GGAGAGGAUACUAUUGUACCUACUACCUCA	0.131 ± 0.0096
GGAGACCUAUGUAUACUACCUACUACCACA	0.0548 ± 0.008
GGAGACCAUACUAUACAACGAUCUACCUCA	< 0.0001
GGAGACCUAUCUAUACAUCCUACUACGUCA	0.0773 ± 0.017
GGAGACCUAUUUAUACAACCUACUACCUCA	0.0657 ± 0.02
GGAGACCUAUGUAUACACCCUACUACCUCA	0.0161 ± 0.0035
GGAGACCUAUGAUUACAAGCUACUACCACA	0.0854 ± 0.022
GGAGACCUAUGAAUACAACCUACUAACUCA	0.00512 ± 0.0027
GGAGACCUAUCUUUACAACCUUCUACCUCA	0.00489 ± 0.0025
GGAGUGGUUACUAUAGAACCUACUACCUCA	0.175 ± 0.014
GGAGACCUAUGAUAUGAACCACUACCUCA	< 0.0001
GGAGACCUAUCUAUACAACCUACUCCCUCA	0.0608 ± 0.0097
GGAGACGAUACUAUACAACCUACAUGCUCA	0.0563 ± 0.016
GGAGACCUAUCUAUACAUCCUUCUACCUCA	0.0137 ± 0.0039
GGAGACCUAUGUAUACUACCUACAACCUCA	0.0574 ± 0.0091
GGAGACCUUACUAUUCAACCUACUACCACA	0.161 ± 0.016
GGAGACCUUACUAUACUACCUACAACCUCA	0.13 ± 0.011
GGAGACCUUACAAUUCAACCUACUACCUCA	0.102 ± 0.013
GGAGACCUUACUAUUCAUCCUACUACCUCA	0.231 ± 0.018

Sequence	pre-steady-state target cleavage rate
GGAGACCUUACUAUACAACCUACUACGCUCA	0.256 ± 0.019
GGAGACCUAUGUAUACAUCCUACAACCUCA	0.114 ± 0.014
GGAGACCUAUGAUUACUACCUACUUCCUCA	0.00322 ± 0.0022
GGAGACCUAUGAAUACUACCUACUACCUCA	0.0049 ± 0.0017
GGAGACCUAUGAUAUGUUCGUACUACCUGA	< 0.0001
GGAGACCUUACUAUACAACCUACUACCUAA	0.154 ± 0.019
GGAGACCUAUGAUUACAACCUACUACCUGCA	0.00769 ± 0.0026
GGAGUGGAUACUAUACAACCUAUACCUCA	0.0048 ± 0.002
GGAGACCUAACUAUACUACCUACUAGCUCA	0.0708 ± 0.021
GGAGACCUAUGAUUACAACCUACUCCUCA	< 0.0001
GGAGACCUAUGAAUACAACGUACUACCACA	0.00353 ± 0.0029
GGAGACCUAUGAAUACAACCUAUUACCUCA	0.00604 ± 0.003
GGAGACCUAUGAAUACAACCUACUAACCUCA	0.0105 ± 0.0027
GGAGACCUAUCUAUACAACCUACUACGCUCA	0.229 ± 0.023
GGAGUGGAUACUAUACAACCUACUUGGUCA	< 0.0001
GGAGACCUAUGAUAUGUACCUUCUACGUCA	< 0.0001
GGAGACCUAUGAUAACAACUUACUACCUCA	0.00545 ± 0.0023
GGAGACCUAUGAAUACUACCUACUACCACA	0.00343 ± 0.0025
GGAGACCUAUGAUAUGUACCUACUACCCA	< 0.0001
GGAGACCUAUGUAAACAACCUAGUACCUCA	0.00454 ± 0.0024
GGAGACCUAUCUAUACAACCUACUACCAUCA	0.123 ± 0.016
GGAGACCUAUCUAUACAACCGUACUACCUCA	0.00775 ± 0.0032
GGAGACCUAUGUAUUCAACCUACUACCUCA	0.0588 ± 0.0091
GGAGACCUAUCUAUACUACGUACUACCUCA	0.013 ± 0.0024

Sequence	pre-steady-state target cleavage rate
GGAGACCUAUCUAUACAACCUACAACCACA	0.0576 ± 0.014
GGAGACCUAUCUAUACAACCUACCACCUCA	0.0927 ± 0.018
GGAGACCUUUGUAUACAACCUACUACCUCA	0.0347 ± 0.0065
GGAGACCUAUGUAUACAAGCUACUACGUCA	0.0451 ± 0.009
GGAGACCUAUCAUACAACCUACUACCUCA	0.0591 ± 0.0093
GGAGACCUAUGAAAACAUCCUACUACCUCA	0.00361 ± 0.0024
GGAGACCUAUCUAUAGAACCUACAACCUCA	0.00275 ± 0.0025
GGAGACCUAUCUAAACUACCUACUACCUCA	0.051 ± 0.012
GGAGACCUAUGUAAUCAACCUACUACCUCA	0.00445 ± 0.003
GGAGACCUUACUAUACAACCUACAACCUGA	0.0284 ± 0.0093
GGAGACCAUACUAUACAAGCAACUACCUCA	0.00864 ± 0.003
GGAGACCUAUGAUAUGUACCUACAAGCUCA	< 0.0001
GGAGACCUAUGUAUACAACCUACUACGUGA	0.0238 ± 0.0053
GGAGACCUAUGUAUACUUCCUACUACCUCA	0.0232 ± 0.005
GGAGUGGAAACUAUAGAACCUACUACCUCA	0.204 ± 0.014
GGAGACCUAUGUAUACAACCUACUACCCA	0.0226 ± 0.0055
GGAGUGGAUACUAUUCAACGUACUACCUCA	0.0305 ± 0.004
GGAGACCUAUGAUAACAACCUACUUGGUCA	< 0.0001
GGAGUGGAUACUUUAGAACCUACUACCUCA	0.116 ± 0.0096
GGAGACCUUACUAUACAAGCUAGUACCUCA	0.138 ± 0.02
GGAGACCUAUGAUAUGUUCCUACUUACCUCA	< 0.0001
GGAGACCUUACUAUACAACCUACUACCCCA	0.142 ± 0.021
GGAGUGGAUACUAUUCAACCUACUUCCUCA	0.00253 ± 0.002
GGAGACCAUACUAUAGUACCUACUACCUCA	0.149 ± 0.018

Sequence	pre-steady-state target cleavage rate
GGAGACCUAUGAAUACAACCUACUUCCUCA	0.00371 ± 0.0019
GGAGACCUAUCUAUACAACCUACUAGCACA	0.0357 ± 0.012
GGAGAGGAUACUAUACUACCUACUAGCUCA	0.0852 ± 0.013
GGAGACCUAUGAUAUGUAGGAACUACCUCA	< 0.0001
GGAGACCUAACUAUACAACCUACUAGCCUCA	0.186 ± 0.035
GGAGAGGAUACUAUACAACCAACUACCACA	0.0058 ± 0.0018
GGAGACCUAUCUAUACAACCUACUCACCUCA	0.0886 ± 0.011
GGAGACGAUACUAUACAUGGUACUACCUCA	0.00601 ± 0.0019
GGAGACCUAUGAAUACAAACUACUACCUCA	0.0186 ± 0.0035
GGAGACCUAUGUAUACAACGUACUUCCUCA	0.0105 ± 0.0026
GGAGACCUAAGUAUAGAACCUACUACCUCA	0.0747 ± 0.013
GGAGACCUAUGAUAACAAACUACUACCUCA	0.0114 ± 0.0029
GGAGAGGCAUACUAUACAACCUACUACCUCA	0.177 ± 0.014
GGAGACCAUACUAAACAACCUACUACCUGA	0.13 ± 0.018
GGAGACCUUACUAUACAACCUACUUCGUCA	0.0614 ± 0.015
GGAGACCUAAGUAUACAACCUAGUACCUCA	0.0133 ± 0.0034
GGAGACCUAUGUUAACAACCUACUACCUCA	0.0234 ± 0.0048
GGAGACCUAACUAUACAACCUACUACCGCA	0.197 ± 0.038
GGAGACCUUACUAUACAACCUACUACUCA	0.216 ± 0.025
GGAGACCUAUGUAUACAACCUACGACCUCA	0.0402 ± 0.0075
GGAGACCUAAGUAUACAACCUUCUACCUCA	0.00652 ± 0.0032
GGAGACCUAACUAAAGAACCUACUACCUCA	0.0693 ± 0.013
GGAGACCUAUGUAUACAACCUACUACUUCA	0.0634 ± 0.0075
GGAGUGGAUACUAAACAACCUACUUCCUCA	0.00431 ± 0.0024
